# PubChem BioAssay AID1508600 (Functional Genomics Laboratory (NCATS/FGL), 2020)
# In all, about 53,000 sequences went through this assay and about 3,700 (7%) were called active. This excerpt belongs to a sample that is enriched for actives. A number with no mark means an inactive call.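 The calls were made as follows: active = gene knockdowns whose robust z-score for IL-1 alpha signal is at least 2 or at most -2, so actives lie on both sides; inactive = the rest.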
# Assay: Components of the Cytosolic LPS Sensing Pathway: Gene Identification via Genome-wide siRNA Screen;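 also: robust z of the log signal after scaling to non-targeting control siRNA wells of the plate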
# Conditions: RAW264.7 macrophages, IL-1a HTRF, actives lie on both sides, screened at 100 nM (by protocol), cells primed 5 h with Pam3CSK4 first
# Procedure, shortened: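 Supernatant IL-1a by HTRF from RAW264.7 cells primed with Pam3CSK4 (5 hours) and transfected with LipidA (24 hour) after 48h siRNA knockdown at 100 nM; cell viability checked with CellTiter-Glo.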
row,Sequence,z-score
1,GGUUUUGCACAGCAUUGGUTT against Efna1,-1.02
2,GGGUUUCCUACAGAGUACCTT against Amer3,-0.845
3,GGGUAGCUACGAAGAGGAATT against Ros1,1.72
4,GGAGCUCGCCAAAAGGAAGTT against Cep19,1.97
5,GCAGUUAUAUGCUCAAGAUTT against Pik3r3,0.0211
6,GGUGUCCACGGUGGUUUGATT against Pfn1,-0.268
7,GGAGCUUAGACAAAAAGCCTT against Spty2d1,-1.04
8,CGUAGAGAUCAGUUCAAUGTT against Clock,-1.36
9,GGAUUUUGUUCUUCAUCCATT against Nedd4,-0.142
10,CGAUAUCAAGAGUGCAUGATT against Gas6,2.97 (active)
11,CCAUGACUACAACACAUACTT against Ndufv3,-3.07 (active)
12,GCCAUUGACUGUACAGGUUTT against Taar4,0.74
13,GCUACGAGAUUCUUGUUGCTT against Taar3,-0.615
14,GGUUUAUGGGACAGUUUUUTT against Plk2,5.58 (active)
15,GGAUUUUGCACUAUAACAATT against Zmat3,3.83 (active)
16,GGAAUUCAUGAAGUAUAACTT against Myo5c,0.941
17,GGUGGAAGACAAGAGGAUATT against Sytl5,-0.474
18,GGAUGAGAAACCAUUUAAATT against Oas1f,-1.08
19,CCCACUUUGAAAAAGACUCTT against Mei4,2.5 (active)
20,GCUUAAUGCCUUGAAACGATT against Tsg101,1.9
21,GGAUUUUACAGUUUUUGGATT against Pccb,1.01
22,GGAAUAGGCCUUCUUGCUGTT against Matr3,-0.395
23,GCAAGAAGGUUAUUCUAUATT against Atxn3,0.399
24,CCUUCCUCGUGAUUCGCUATT against Lman2l,-0.461
25,GCCAUGUUCUUUGCUCCCATT against Pigl,-1.8
26,CCAAAGAGAUAUCCCUCCCTT against Olfr1350,-0.283
27,GGAGAAGACUUGUAACAAATT against Hacd4,5.28 (active)

row,Sequence,z-score
1,GGUCAGUGACAUUAUCAAUTT against Vmn1r237,1.84
2,GGACAGCAUGAUCCUACAATT against Smr2,-0.962
3,GGACUAGUGUGAAAAAGGATT against Nsd1,-2.87 (active)
4,GGCAGUUCUCCAGUGCUUUTT against Mtss1,-1.32
5,GGAAGACUACAUAAGAGACTT against Cxcl9,0.103
6,UGCUGGUAGACCUAGUAGCTT against Olfr1137,-2.1 (active)
7,GGCAUACCCAAAAAUAGAATT against Eif1a,0.139
8,CCAAGUUAGUCUGCGUAUUTT against Zfp979,-0.52
9,AUUGUAGCAGUGAAUUGGATT against Pdia6,-0.121
10,GACCAAAGCACUGACUAUGTT against Lyz2,-0.184
11,GCCUGACAUUGGGACAAAGTT against Trim34a,0.179
12,GCAUUUCGACGCGGCUUUUTT against Snapc1,0.617
13,GCAACACAAGUCAUGAAGUTT against Gabpb2,0.628
14,GCCUAUUCACCAAAUCACATT against Frrs1,0.408
15,GAAUUGUCUUACUUGGAAATT against Gimap4,2.05 (active)
16,GGUGUCUCUGAAGAUUGAATT against Cdc6,0.345
17,GGAGACAUGGCAUCCAAAUTT against Cnr1,3.14 (active)
18,GCCCUUUGGAAGAAUACUCTT against Golt1b,-1.12
19,GGGACUGGAAUUGACAUCCTT against Trpm4,-1.38
20,GGGUGUCAUAUAUAUUGCUTT against Gpr83,0.889
21,GGUGCAGUUGAACUUCUACTT against Dnajc1,2.26 (active)
22,CGUCUCCAUAGAUCUAGAUTT against Creb3,-0.748
23,GGCCAUCUAAUGACCUUCATT against Madd,-2.7 (active)
24,CCCAUGGGCAGAUGAAAGCTT against Olfr1441,-0.482
25,GGCUUCAAAGCAUGACCAGTT against Ccr1,-0.528
26,CGCAAGAGUUCCUUUUUUUTT against Sla,0.671
27,GGGUGACAUGAUUUUAACUTT against Fbh1,-0.727
